Results on three compounds are retold here after PubChem BioAssay AID651808 (Broad Institute, 2012).

A short description of the assay: dose response, DH231 delta cqsS, luminescence, dry powder (AID 651808). The following applies: V. cholerae DH231 delta cqsS, luxCDABE luminescence, 6 h, stronger effect = higher value.

The structures appear in SMILES notation. Inconclusive results are not listed. Calls of active or inactive are those of the source. How the calls were made is not given here.

With `CCn1nnc(NCc2ccc(C)cc2)n1`, the max activity (light induction) (at 0.35 µM, test 2) is 39.1% (inactive). `CC(C)c1ccc(CNc2nnnn2C)cc1`: for the setting “measured here: test 1 replicate run, at 0.0042 µM, test 1”, the max activity (light induction) is 39.1%. `CCCn1nnnc1NCc1ccccc1Cl` had a max activity (light induction) (measured here: test 1 replicate run, at 0.35 µM, test 1) of 43.6%.
